From ChEMBL document CHEMBL2218924, “A broad activity screen in support of a chemogenomic map for kinase signalling research and drug discovery” (Biochem J, 2013)

Target: MAP kinase-activated protein kinase 3 (Homo sapiens) (UniProt Q16644)
Settings: at 1 µM

Chain of MAP kinase-activated protein kinase 3 (Homo sapiens) (Q16644 whole entry, looked up): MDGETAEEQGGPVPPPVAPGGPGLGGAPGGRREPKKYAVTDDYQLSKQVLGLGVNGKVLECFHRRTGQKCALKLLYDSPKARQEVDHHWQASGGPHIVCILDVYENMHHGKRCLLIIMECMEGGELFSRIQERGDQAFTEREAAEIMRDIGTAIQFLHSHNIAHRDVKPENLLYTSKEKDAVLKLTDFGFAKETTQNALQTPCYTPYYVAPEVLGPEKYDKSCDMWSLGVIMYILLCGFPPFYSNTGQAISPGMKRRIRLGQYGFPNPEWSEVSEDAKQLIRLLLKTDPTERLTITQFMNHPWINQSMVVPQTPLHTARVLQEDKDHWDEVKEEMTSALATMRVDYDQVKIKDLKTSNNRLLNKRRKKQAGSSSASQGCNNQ

Row | SMILES | residual activity [%]
1 | O=C1Nc2ccccc2/C1=C1/Nc2ccccc2/C1=N\OCCC(O)CO (stereo unspecified) | 106
2 | Nc1ncnc2[nH]nc(Nc3ccc(F)cc3)c12 | 107
3 | Nc1ncnc2c1c(-c1ccc(Oc3ccccc3)cc1)cn2C1CCCC1 | 114
4 | COc1cc2c(cc1OC)-c1n[nH]c(Nc3cccc(F)c3)c1C2 | 99
5 | O=c1c2ccccc2[nH]c(=S)n1CCN1CCC(=C(c2ccc(F)cc2)c2ccc(F)cc2)CC1 | 89
6 | O=c1c(-c2ccc(F)cc2)c(-c2ccncc2)[nH]n1-c1ccc(Cl)cc1 | 122
7 | CC(=O)O/N=C1\C(=C2\C(=O)Nc3cc(Br)ccc32)Nc2ccccc21 | 97
8 | CNc1cc2c(Nc3cccc(Br)c3)ncnc2cn1 | 117
9 | N#C/C(=C(\N)Sc1ccc(N)cc1)c1ccccc1C(F)(F)F | 98
10 | CCOC(=O)c1c(C)[nH]c(/C=C2\C(=O)Nc3ccccc32)c1C | 98
11 | CCOc1cc2ncnc(Nc3cccc(Br)c3)c2cc1OCC | 106
12 | Nc1nc(Nc2ccc(S(N)(=O)=O)cc2)nn1C(=O)c1c(F)cccc1F | 103
13 | COc1ccc(CNc2nc(N(CCO)CCO)nc3c2ncn3C(C)C)cc1 | 110
14 | CC[n+]1c(/C=C/N(C)c2ccccc2)n(-c2ccccc2)c2ccc(-c3nc4ccccc4s3)cc21 | 100
15 | NC(=O)c1ccc2[nH]c(-c3ccc(Oc4ccc(Cl)cc4)cc3)nc2c1 | 111
16 | O=Nc1c(-c2c(O)[nH]c3ccccc23)[nH]c2ccccc12 | 117
17 | NCCNc1ncc(C(N)=O)c(Nc2cccc(C(F)(F)F)c2)n1 | 106
18 | CCCCc1c(-c2ccc(OC)cc2)[nH]c2nccnc12 | 130

Row | SMILES | residual activity [%]
19 | O=C1Nc2ccc(Cl)cc2/C1=C/c1cc(Cl)c(O)c(Cl)c1 | 92
20 | c1ccc(-c2n[nH]cc2-c2ccnc3ccccc23)nc1 | 109
21 | COc1ccc(C(=O)Nc2sc3c(c2C(N)=O)CCCC3)cc1OC | 71
22 | O=C(O)c1ccc2c3c1cccc3c(=O)n1c3ccccc3nc21 | 123
23 | Nc1n[nH]c2nc3ccccc3nc12 | 99
24 | COc1ccc(OC)c2c(=S)c3ccccc3[nH]c12 | 100
25 | O=C1Nc2cc(Br)ccc2/C1=C1/Nc2ccccc2/C1=N\O | 98
26 | CN[C@@H]1C[C@H]2O[C@@](C)([C@@H]1OC)n1c3ccccc3c3c4c(c5c6ccccc6n2c5c31)C(=O)NC4 | 101
27 | c1ccc(-c2cnc(Nc3ccc(OCCN4CCCC4)cc3)s2)cc1 | 118
28 | O=C(O)/C=C/c1cc(Br)c(Br)c(Br)c1Br | 107
29 | CN(C)CCCn1cc(C2=C(c3c[nH]c4ccccc34)C(=O)NC2=O)c2ccccc21 | 137
30 | COc1cc2nccc(Oc3ccc(NC(=S)NC(=O)c4ccccc4C)cc3)c2cc1OC | 101
31 | CN(C)S(=O)(=O)c1ccc2c(c1)/C(=C/c1cc3c([nH]1)CCCC3)C(=O)N2 | 94
32 | O=C1NC(=O)c2cc(Nc3ccc(F)cc3)c(Nc3ccc(F)cc3)cc21 | 90
33 | O=C1NC(=O)C(c2cn(CCCn3ccnc3)c3ccccc23)=C1Nc1ccccc1 | 126
34 | N#CCCc1ccc2c(c1)-c1[nH]c3ccc([N+](=O)[O-])cc3c1CC(=O)N2 | 100
35 | CC(C)(C)n1nc(Cc2cccc3ccccc23)c2c(N)ncnc21 | 116
36 | Cc1nc2cc3nc(-c4cccs4)cnc3cc2n1C | 114
